Screening data deposited in PubChem BioAssay by National Center for Advancing Translational Sciences (NCATS).
Compounds with a hit are over-represented: about 16% of the library has one in this group of screens.
TDP1 block = qHTS Assay for Inhibitors of Tyrosyl-DNA Phosphodiesterase (TDP1). AID 485290, 2010. Tyrosyl-DNA phosphodiesterase 1 (Homo sapiens), Q9NUW8. recombinant TDP1, AlphaScreen DNA substrate cleavage. hit rate 0.28% among 350,000. Potency, µM (top dose mostly 130 µM), without a hit: at the top dose activity change, negative = inhibition, hits mostly inhibitors; also: potency is read from the fitted curve at half-maximal effect; % is scaled to controls: 0 for no effect and ±100 for the full control effect; nearly all actives have a fitted effect of over 40% in size
Target sequence (Q9NUW8 whole entry, looked up): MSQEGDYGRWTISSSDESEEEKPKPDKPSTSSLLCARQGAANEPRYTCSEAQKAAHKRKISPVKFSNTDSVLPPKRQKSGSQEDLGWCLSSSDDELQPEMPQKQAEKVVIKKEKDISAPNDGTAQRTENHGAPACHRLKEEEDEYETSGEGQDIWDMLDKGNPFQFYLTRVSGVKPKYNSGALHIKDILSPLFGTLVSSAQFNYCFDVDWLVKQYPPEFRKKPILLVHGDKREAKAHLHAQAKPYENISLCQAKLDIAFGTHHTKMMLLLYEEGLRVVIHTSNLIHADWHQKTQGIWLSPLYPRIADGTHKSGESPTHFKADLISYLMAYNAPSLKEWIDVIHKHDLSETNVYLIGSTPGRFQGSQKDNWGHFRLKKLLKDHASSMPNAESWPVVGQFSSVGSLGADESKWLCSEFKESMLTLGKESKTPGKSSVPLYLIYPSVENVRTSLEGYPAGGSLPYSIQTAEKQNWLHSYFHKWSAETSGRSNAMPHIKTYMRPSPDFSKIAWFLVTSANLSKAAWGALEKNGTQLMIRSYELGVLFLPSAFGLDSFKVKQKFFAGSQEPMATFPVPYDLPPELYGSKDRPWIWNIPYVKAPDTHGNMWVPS
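Recombinant E. coli-expressed Tdp1 (1 nM) preincubated with compound 15 min at RT, then 5'-biotin/3'-phosphotyrosine-FITC DNA substrate (15 nM) added for 5 min. AlphaScreen beads (10 ug/ml) added, 10 min RT; tyrosine-FITC cleavage read as signal loss.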
miR-21 reporter = qHTS Assay for Modulators of miRNAs and/orActivators of miR-21; HeLa miR-21 FLuc reporter, luciferase, 48 h; Potency, µM (highest dose often 38.3 µM), for the others: at the top dose activity change, positive = activation, hits mostly activators; 340,000 tested, under 10 active; AID 2288, 2010;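 also: % of control where 0% means no effect; miR-21 action dims this reporter so a rising signal means less miR-21 action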
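HeLa cells endogenously expressing miR-21, stably carrying CMV-driven firefly luciferase with a downstream miR-21 binding site, 2000 cells/well. Titrations up to approximately 40 uM, 48 hours; luciferase luminescence read.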
uPA generation = qHTS for Inhibitors of Cell Surface uPA Generation. cell surface uPA generation assay, qHTS. Potency, µM (series often up to 38.3 µM), for the others: at the highest dose activity change, negative = inhibition, hits mostly inhibitors. hit rate 0.31% among 330,000. AID 540303, 2011; active = well fitted inhibition curve with a large enough effect; inconclusive = small, poorly fitted or top-dose-only effect; inactive = no such curve, though single readings can be large or run the other way; tested in mouse RAW 264.7 cells; also: potency is read from the fitted curve at half-maximal effect; % is scaled to controls: 0 for no effect and ±100 for the full control effect; nearly all actives have a fitted effect of over 55% in size
DT40 TDP1 CPT = qHTS for Inhibitors of human tyrosyl-DNA phosphodiesterase 1 (TDP1): qHTS in cells in presence of CPT | chicken DT40 Tdp1-/-;hTDP1 cells + 20 nM CPT, ATP luminescence, 48 h | Potency, µM (highest dose often 46.2 µM), without a hit: at the top dose activity change, negative = growth inhibition, most hits filed as inhibitors | hit rate 12% among 420,000 | AID 686979, 2013; also: potency is read from the fitted curve at half-maximal effect; % is scaled to controls: 0 for no effect and ±100 for the full control effect; nearly all actives have a fitted effect of over 55% in size
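Chicken DT40 Tdp1-/- cells complemented with human TDP1, 400 cells/well, exposed to compounds plus 20 nM camptothecin for at least 48 h at 37 C; viability read as ATP content by CellTiter-Glo luminescence.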
DT40 TDP1 no CPT = qHTS for Inhibitors of human tyrosyl-DNA phosphodiesterase 1 (TDP1): qHTS in cells in absence of CPT. Potency, µM (top dose mostly 46.2 µM), inactives show at the top dose activity change, negative = growth inhibition, actives largely listed as inhibitors. DT40 Tdp1-/- hTDP1 cells, no CPT, ATP luminescence, 48 h. hit rate 15% among 420,000; also: potency is read from the fitted curve at half-maximal effect; % is scaled to controls: 0 for no effect and ±100 for the full control effect; nearly all actives have a fitted effect of over 55% in size
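Luminescent ATP content (CellTiter-Glo) served as the growth readout. Knockout chicken DT40 cells expressing human TDP1 were exposed to compounds without camptothecin for a minimum 48 hr at 37 °C.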
An asterisk follows results filed as active; ? = inconclusive; · = no result shown; [ ] = another dose, or the depositor's remark. Unless noted, calls follow the shape of the dose curve; as a rule, active = well fitted curve in the direction sought with a large enough effect; inconclusive = small, poorly fitted or top-dose-only effect, or another doubt; inactive = no such curve, though single readings can be large; an effect the other way counts as inactive or inconclusive.

SMILES | TDP1 block | miR-21 reporter | uPA generation | DT40 TDP1 CPT | DT40 TDP1 no CPT
Cc1cccc(Cn2c(SCc3ccc(C(=O)NC4CCCC4)cc3)nc3ccncc32)c1 | 5.1% | -5.0% | · | ? | ?
C=CCn1c(SCC(=O)c2ccccc2)nnc1-c1cc2ccccc2o1 | 5.2% | -5.3% | -5.6% | 23.1µM* | ?
COCCN(C(=O)COC(=O)Cc1coc2cc(C)ccc12)c1c(N)n(Cc2ccccc2)c(=O)[nH]c1=O | 28.2µM* | · | 7.7% | -9.0% | -16.0%
COc1ccc(CCNC(=S)Nc2cccc3ccccc23)cc1 | 10.9% | 1.6% | 5.0% | ? | 16.4µM*
Cc1ccc(Nc2nc(NCc3cccs3)nc3ccsc23)c(C)c1 | · | · | · | 23.1µM* | 9.2µM*
COCCCn1c(=O)c2sccc2n2c(CCCC(=O)Nc3cc(C)cc(C)c3)nnc12 | 0.0% | -0.5% | · | ? | ?
CCCNC(=O)C1(C)CCCN(Cc2cccc(C#N)c2)C1 (centres undefined) | · | · | · | 18.4µM* | 20.6µM*
N#C/C(=C\c1ccc(OCCN2CCOCC2)cc1)C(=O)Nc1ccc(S(N)(=O)=O)cc1 | 0.8% | -2.7% | 3.8% | -1.7% | 5.7%
CCOC(=O)C1CCN(C(=O)c2ccc(N3CCOCC3)c([N+](=O)[O-])c2)CC1 | 1.0% | · | 2.5% | 1.8% | -18.9%
Cc1nn2c(=O)cc(COC(=O)c3cccc(NC(=O)COc4ccc(C)c(C)c4)c3)nc2s1 | 1.2% | 16.6% | · | 17.0% | -5.6%
Cc1ccc(F)cc1NC(=O)c1sc2ncn(CC(=O)N3CCN(c4ccccn4)CC3)c(=O)c2c1C | 1.9% | -0.2% | 23.0% | 9.3% | ?
COc1cc(OC)cc(C(=O)Nc2cc3c(cc2N2CCCCC2)n(C)c(=O)n3C)c1 | 2.5% | -1.1% | · | ? | -8.0%
NC(=O)C[C@H](NC(=O)c1ccc(Cl)cc1)C(=O)OCc1ccccc1 | 0.3% | · | 6.1% | -27.2% | ?
Cc1nc(-c2coc3c(O)c(O)ccc3c2=O)cs1 | 1.9% | · | · | -17.9%[9.04 µM] | 3.8%[9.04 µM]
Cc1cc(N2CCN(Cc3nc(-c4ccc(Cl)cc4)oc3C)CC2)cc(C)n1 | · | ? | -13.9% | 11.6µM* | 18.4µM*
Cc1ccc(-n2c(=O)c3oc4ccccc4c3n(CC(=O)Nc3ccc(F)c(Cl)c3)c2=O)cc1C | -2.6% | 1.1% | · | -14.4% | -19.4%
CN(C)c1ccc(NC(=O)CSC2=Nc3ccccc3C3=NC(CC(=O)NCc4ccc5c(c4)OCO5)C(=O)N23)cc1 (centres undefined) | 9.3% | -27.4% | · | ? | ?
Cc1[nH]c(=O)[nH]c(=O)c1S(=O)(=O)Nc1cccc(Cl)c1C | 1.8% | 1.5% | · | -1.4% | 11.2%
CC(C)(C)S(=O)N1Cc2cc(C(=O)NCC(F)(F)F)nc(-c3cccc(-c4cccc(F)c4)c3)c2[C@H]1CCO (some centres undefined) | · | · | · | ? | 20.6µM*
O=C(NCC(=O)N1CCCCCC1)c1ccc(OC(F)F)cc1 | 1.1% | -7.7% | 0.0% | 2.5% | -7.3%
COc1cccc(-c2nnc(NC(=O)c3ccc(S(=O)(=O)N4CCOCC4)cc3)o2)c1 | 15.3% | -0.1% | -4.9% | 23.1µM* | 11.6µM*
Cc1cccc(-n2nc(C(=O)c3ccco3)cc(-c3nc4ccccc4[nH]3)c2=N)c1 | 10.5% | -10.6% | -0.3% | 16.4µM* | 8.2µM*
C=CCn1c2ccccc2c2nnc(SCCN3CCCCC3)nc21 | · | 0.6% | -16.1% | -25.9% | 18.4µM*
Clc1ccc(-n2ncc3c(N4CCCC4)ncnc32)cc1 | 2.6% | -57.6% | -2.1% | 15.5% | -10.2%
COc1ccc(N(CC(=O)Nc2cc(Cl)ccc2OC)S(=O)(=O)c2c(C)noc2C)cc1 | 0.0% | 26.4% | -9.4% | 3.26µM* | 4.11µM*
SMILES | TDP1 block | miR-21 reporter | uPA generation | DT40 TDP1 CPT | DT40 TDP1 no CPT
Nc1c(-c2ccccn2)cnn1-c1nc(-c2ccc(F)cc2)cs1 | 2.9% | -56.6% | -26.7% | ? | -26.4%
O=C(COC(=O)c1ccc(-c2cnc3ccccc3n2)cc1)c1ccccc1 | 0.6% | -8.6% | 9.3% | -4.1% | ?
O=C(N/N=C/c1ccco1)C1CC(=O)N(c2ccccc2)C1 (centres undefined) | -13.7% | 2.9% | -2.8% | 0.0% | 6.5%
O=C(c1[nH]c(C(F)(F)F)nc1-c1ccccc1)N1CCN(c2cccc(C(F)(F)F)n2)CC1 | · | · | · | 4.61µM* | 4.61µM*
CCN(CC)C(=O)/C(=C\c1ccc(Br)cc1)NC(=O)c1ccccc1OC | 1.0% | -11.3% | 4.7% | ? | 14.6µM*
O=C(CCNC(=O)c1ccc([N+](=O)[O-])cc1)Nc1ccc(Cl)c(S(=O)(=O)N2CCOCC2)c1 | 3.5% | · | -4.7% | -18.7% | ?
CCN(C[C@H]1N[C@@](Cc2ccccc2)(C(=O)OC)[C@H]2C(=O)N(C)C(=O)[C@@H]12)S(=O)(=O)c1ccc(OC)cc1 | 1.3% | · | -1.4% | 14.6µM* | 14.6µM*
O=C(Nc1ccc(-n2nncc2-c2ccco2)cc1)c1cc2ccccc2oc1=O | 39.8µM* | -16.9% | · | 9.6% | 2.7%
CCn1nc(NC(=O)c2ccncc2)c2cc3cccc(C)c3nc21 | 2.1% | 5.0% | -3.3% | -23.8% | -23.3%
Cc1cc(C)cc(C(=O)NCCc2csc(-c3ccc(C(F)(F)F)cc3)n2)c1 | 4.4% | -7.2% | · | ? | 20.6µM*
OCc1ccccc1CNCc1ccccc1 | 2.0% | -2.5% | -2.8% | -24.5% | -23.2%
O=C(c1noc2c1CCCCC2)N1CCN(c2cccc(C(F)(F)F)c2)CC1 | -5.3% | 11.2% | · | ? | 16.4µM*
O=C(O)CCSc1ccccn1 | 2.7% | -9.3% | 0.3% | -3.8% | 0.1%
CCCc1nn2c(=O)cc(COC(=O)c3ccc(NC(=O)c4cccs4)cc3)nc2s1 | -3.8% | -0.4% | · | ? | 20.6µM*
CCC(Oc1ccccc1)C(=O)Nc1cc(-c2cccc(C)c2)nn1-c1ccccc1 (centres undefined) | 2.7% | -1.2% | · | -25.0% | -6.8%
CCCN(CCC)CC(O)Cn1cc(/C=C/C(=O)c2ccc(Br)cc2)c2ccccc21 (centres undefined) | 0.0% | -4.7% | · | 3.26µM* | 4.61µM*
O=C(CC1Oc2ccccc2NC1=O)NCc1ccccc1 (centres undefined) | -1.2% | -4.9% | 0.3% | ? | -10.1%
CCOC(=O)C1=CNS(=O)(=O)NC1CCc1ccccc1 (centres undefined) | 0.7%[56.1 µM] | · | -4.4% | ? | 23.1µM*
Cc1ccc(S(=O)(=O)N2C[C@@H]3[C@H]4CC[C@H](C4)[C@@H]3[C@@H](C)C2CC(=O)c2ccccc2)cc1 (some centres undefined) | -0.3%[56.1 µM] | · | 7.5% | ? | 23.1µM*
